Source: PubChem BioAssay
NR1D1 modulator – Rev-erb alpha (human) modulation. Rev-erbα–FITC-DNA binding, fluorescence polarization, 90 min. actives 0.79% (n = 370,000). activity, % at 10 µM;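 active = activity above about 14%, limit read from the data; passing the limit was not always enough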;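 also: 0% = DMSO wells with 35 nM protein and 100% = DMSO wells with 750 nM protein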
PG9 binder – small molecules binding HIV-1 gp120 antibody PG9 | TR-FRET gp120-PG9 antibody binding | inhibition, % at 6.7 µM | actives 0.43% (n = 360,000) | AID 624416; in the data active = inhibition above about 8.5%
EBNA-1 inh – blocks EBNA-1 binding to DNA | EBNA-1 DNA binding, fluorescence polarization | inhibition, % at 14.8 µM | actives 0.34% (n = 300,000); in the data active = inhibition above about 28%
p47phox inh – p47phox (human) inhibition; P14598; p47phox/p22phox peptide binding, fluorescence polarization, 2 h; inhibition, % at 24.7 µM; actives 0.53% (n = 220,000);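 active = inhibition above about 30%, limit read from the data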;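 also: 0% = p47phox with labelled peptide and 100% = labelled peptide alone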
aDG glyco act – alpha-DG glycosylation activation. activation, % at 10 µM. Pro5-aDG cells, alpha-DG glycosylation AlphaScreen (IIH6); 0% Pro5, 100% B10-LARGE cell signal. AID 624168. actives 0.22% (n = 360,000);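 active = activation of at least 8% versus controls, or a plate z-score of at least 8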;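 also: Pro5 are CHO cells carrying HIG-tagged alpha-DG that lacks glycosylation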
ZTA counter – counter-screen for EBNA-1 inhibitors: inhibitors of Epstein-Barr virus ZTA; P03206; ZTA-DNA binding, fluorescence polarization; inhibition, % at 11 µM; actives 0.15% (n = 320,000); in the data active = inhibition above about 33%
Target sequence (P03206 whole entry, looked up): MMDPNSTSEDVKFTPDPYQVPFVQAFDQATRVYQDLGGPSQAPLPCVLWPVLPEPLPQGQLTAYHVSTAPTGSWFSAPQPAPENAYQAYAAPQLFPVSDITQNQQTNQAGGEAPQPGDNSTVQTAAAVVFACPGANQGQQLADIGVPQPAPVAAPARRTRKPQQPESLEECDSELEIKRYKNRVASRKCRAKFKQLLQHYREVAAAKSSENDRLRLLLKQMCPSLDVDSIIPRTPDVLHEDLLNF
Numbers without * were called inactive; . = no result given; + = active, no number; ! = not active in a repeat. Hits are enriched below; roughly 1.9% of the tested compounds scored in any of these assays.

SMILES	NR1D1 modulator	PG9 binder	EBNA-1 inh	p47phox inh	aDG glyco act	ZTA counter
O=C1c2ccccc2C(=O)c2c1oc(C(F)(F)F)c2C(=O)c1ccccc1	0	0	0	-8	8.8*	-5
CCCCCN1CCCCC(NC(=O)C(C)(C)C)C1=O (stereo not given)	-3	.	.	.	.	.
O=[N+]([O-])C1=CC=C2C(=NC3(CCCCC3)N2O)C1=NCCc1ccccc1	0	-2	.	130*	-1	.
CCN(CC)c1ccc(N=Cc2ccc(N(CC)CC)cc2O)cc1	0	-8	129*	-106	0	192*
N#Cc1ccccc1N1CCN(S(=O)(=O)c2ccc3c(c2)CCC(=O)N3)CC1	1	.	.	.	.	.
C=CCN=c1scc(-c2ccccc2)n1/N=C/c1ccccn1	-2	-1	9	-7	2	84*
CCN1CCN(CCNC(=O)c2ccc(/C=C3\Sc4ccccc4N(Cc4ccccc4F)C3=O)cc2)CC1	-3	0	-16	86*	0	13
CN(C)c1nc(Nc2ccccc2)nc(Oc2ccc(=O)[nH]n2)n1	-2	0	5	-2	0	4
COc1ccc(/C=C2\SC(=O)N(CC(=O)Nc3ccc(F)cc3)C2=O)cc1O	8	-2	1	.	0	-12
CC(C)N(C)CCOC(=O)/C=C/c1ccccc1	-8	-2	2	38*	0	8
COc1cccc(NC(=O)Nc2c(-c3ccc(F)cc3)nc3ncccn23)c1	-1	.	.	.	.	.
Cc1ccc2nc(-c3ccc(NC(=O)COC(=O)c4ccc(Br)o4)cc3)sc2c1	3	0	35*	-22	0	4
Cc1ccccc1OCc1n(CC(=O)OC2CC(C)CCC2C(C)C)c2ccccc2[n+]1C (stereo not given)	-7	2	-2	39*!	0	-16
Cc1nc2sccn2c1-c1csc(NCc2ccccc2)n1	-1	-2	8	-11	5.9*	-6
Fc1ccc(CSc2nncn2NCc2ccc3c(c2)OCO3)cc1	-2	1	4	103*	0	-13
COc1ccc(N2CCN(CCCNC(=O)CCOC(C)(C)C)CC2)cc1	10	.	.	.	.	.
O=c1cc(-c2ccc(O)cc2)oc2c(-c3c(O)cc(O)c4c(=O)cc(-c5ccc(O)cc5)oc34)c(O)cc(O)c12	-3	-2	.	.	0	.
Cc1cc(C)c(S(=O)(=O)NCC2CCC(C(=O)NCCCN3CCOCC3)CC2)c(C)c1 (stereo not given)	0	-2	.	39*	0	.
O=C(NC1CCCCN(Cc2ccc(OC(F)(F)F)cc2)C1=O)c1ccc2ccccc2c1 (stereo not given)	-3	.	.	.	.	.
COc1cccc2cc(-c3cn4ccc(C)cc4n3)c(=O)oc12	0	-1	12	.	0	4
COc1ccc(-c2oc(=O)c3cc(OC)c(OC)cc3c2C#CCCO)cc1	0	0	.	.	0	.
CCOC(=O)Cn1cc(CN2CCS(=O)(=O)N(Cc3ccc(F)cc3)C(C(=O)OC)C2)nn1 (stereo not given)	-5	.	.	.	.	.
COc1ccc(-c2cc3ccccc3oc2=O)cc1NC(=O)c1ccc(Br)o1	16	2	19	41*	0	-5
CC(C)c1ccc(C2/C(=C(\O)c3ccc4c(c3)OCCO4)C(=O)C(=O)N2CCN2CCOCC2)cc1 (stereo not given)	6	5	-19	.	1	0
CCN(CC)c1ccc(N=C2C(=O)Nc3ccccc32)cc1	7	-14	+	.	0	+
SMILES	NR1D1 modulator	PG9 binder	EBNA-1 inh	p47phox inh	aDG glyco act	ZTA counter
CCO[C@@H]1OC(C(=O)NCc2nc3ccccc3[nH]2)=C[C@H](C)[C@H]1CCCO	1	0	-7	45*	0	-7
O=C(O)CCn1c2c(c3ccccc31)C[C@H](NS(=O)(=O)c1ccc(F)cc1)CC2	-4	.	.	.	.	.
COc1ccc(-c2cc(C(F)(F)F)n3nc(C(=O)O)nc3n2)cc1	2	-2	15	65*	0	15
O=C(Cn1cncc1-c1ccc([N+](=O)[O-])cc1)Nc1cccc2ccccc12	-9	0	-11	38*	0	-22
COc1cccc(C(=O)NC2CC3CCCC(C2)N3CC(=O)Nc2ccccc2)c1 (stereo not given)	2	-4	-2	58*	1	3
O=C(c1ccc(Cl)c(Cl)c1)N1CCN(c2ccnc3cc(Cl)ccc23)CC1	3	.	.	.	.	.
Cc1nnc(NC(=O)c2sc3ccccc3c2Cl)s1	4	4	1	-34	0	5
COc1ccc(CCNC(=O)C/C(C)=N/NC(=O)c2ccc(N)cc2)cc1OC	1	-1	5	81*	0	28
CCN(CC)S(=O)(=O)c1cccc(C(=O)N[C@H](C(=O)O)C(C)C)c1	5	0	9	92*	0	23
Cc1c(NC(=O)C2CCCN(S(=O)(=O)c3ccc(Cl)s3)C2)c(=O)n(-c2ccccc2)n1C (stereo not given)	-5	.	.	.	.	.
CCCCCCCCCCCCCCCC(=O)OCC(O)[C@H]1OC(=O)C(O)=C1O (stereo not given in full)	0	.	.	.	.	.
CC(=O)c1c(C)oc2c1C(=O)c1ccccc1C2=O	0	-3	-6	-11	9.8*	6
COc1ccc(-n2nc(C(=O)NCC(=O)NCc3ccccc3OC)c3ccccc3c2=O)cc1	4	1	3	.	0	1
O=C(COc1nnnc2ccccc12)N1CCCc2ccccc21	0	0	-3	0	0	2
CCOc1ccc(-n2nc3c(Cl)nnc(C)c3c2C)cc1	1	2	11	-13	0	-8
O=C(NC1CCCCN(Cc2cccc(Cl)c2)C1=O)c1cccc(C(F)(F)F)c1 (stereo not given)	4	.	.	.	.	.
CC1(C)C(=O)Nc2ccccc2N1C(=O)COC(=O)C1CCCCC1	-2	-2	-10	32*	0	2
Cn1ncc(Cl)c1C(=O)N1CCOCC1	0	-2	12	-4	0	1
COc1ccc(-c2ccc(C(c3c(C)[nH][nH]c3=O)c3c(C)[nH][nH]c3=O)o2)c([N+](=O)[O-])c1	-3	-2	.	42*	0	.
Cc1cc(C(=O)O[C@@H]2CCC[C@]3(C(=O)N(Cc4ccccc4)c4ccccc43)[C@H]2NC(=O)CCc2ccccc2)no1	7	.	.	.	.	.
C[C@]12CCC3c4ccc(O)cc4CCC3C1CC[C@@H]2OC(=O)CCC1CCCC1 (stereo not given in full)	4	.	.	.	.	.
CC(C)(C)NC(=O)c1ccccc1-c1nc(-c2ccccc2Cl)no1	1	-2	-2	43*	0	12
CC12CCC(C(N)C1=O)C2(C)C (stereo not given)	0	-2	.	.	0	.
